# Test results published in PubChem BioAssay (Tox21).
# Records with an inconclusive call do not appear. A call without a number means that no potency is given here. Some structures have more than one record in an assay (separate samples or runs), and their calls can disagree. Active and inactive are the calls of the source. Unless noted, the call rests on the fitted dose curve; in most records, active means well fitted curve in the direction sought with a large enough effect in the repeat runs; inconclusive means weak or mixed curves; inactive means no such curve, though single readings can be large; an effect the other way counts as inactive or inconclusive.
# Legend:
# [1] = molecular target: Thyrotropin receptor (Homo sapiens) (UniProt P16473); experiment: qHTS assay to identify small molecule antagonists of the thyroid stimulating hormone receptor (TSHR) signaling pathway (AID 1259385; calls by dose curve; further: nearly all actives have a fitted effect of over 20% in size)
# Thyrotropin receptor (Homo sapiens), sequence (P16473 whole entry, looked up): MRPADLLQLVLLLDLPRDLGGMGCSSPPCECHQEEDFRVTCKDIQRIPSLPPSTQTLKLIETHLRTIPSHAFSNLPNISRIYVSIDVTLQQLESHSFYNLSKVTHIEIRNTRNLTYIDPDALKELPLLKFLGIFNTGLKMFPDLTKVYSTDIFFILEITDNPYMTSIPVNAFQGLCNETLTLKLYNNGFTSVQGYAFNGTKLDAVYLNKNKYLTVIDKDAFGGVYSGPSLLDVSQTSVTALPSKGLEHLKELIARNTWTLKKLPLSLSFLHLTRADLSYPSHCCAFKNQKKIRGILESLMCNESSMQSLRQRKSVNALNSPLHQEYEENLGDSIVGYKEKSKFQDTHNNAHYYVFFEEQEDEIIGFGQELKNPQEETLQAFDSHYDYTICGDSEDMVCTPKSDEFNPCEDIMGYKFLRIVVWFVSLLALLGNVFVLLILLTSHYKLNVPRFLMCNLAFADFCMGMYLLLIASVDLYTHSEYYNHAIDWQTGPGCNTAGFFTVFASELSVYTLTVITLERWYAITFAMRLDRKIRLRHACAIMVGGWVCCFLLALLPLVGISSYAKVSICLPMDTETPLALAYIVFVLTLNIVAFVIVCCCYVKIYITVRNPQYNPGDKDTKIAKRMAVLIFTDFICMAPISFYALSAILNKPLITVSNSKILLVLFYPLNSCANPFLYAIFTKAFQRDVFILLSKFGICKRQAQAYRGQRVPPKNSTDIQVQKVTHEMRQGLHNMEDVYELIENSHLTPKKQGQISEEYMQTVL
# Procedure, shortened: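 TSHR-HEK293 cells were plated and held 18 h at 37C/5% CO2, then given compound plus Ro20-1724 and stimulated with TSH at 1.5 ng/mL final. After 30 min at room temperature, cAMP was detected with cAMP-d2/anti-cAMP-cryptate (1 h) by fluorescence.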
# [2] = molecular target: Progesterone receptor (Homo sapiens) (UniProt P06401); experiment: qHTS assay to identify small molecule agonists of the progesterone receptor (PR) signaling pathway (AID 1346784; calls by dose curve; further: nearly all actives have a fitted effect of over 30% in size)
# Progesterone receptor (Homo sapiens), sequence (P06401 whole entry, looked up): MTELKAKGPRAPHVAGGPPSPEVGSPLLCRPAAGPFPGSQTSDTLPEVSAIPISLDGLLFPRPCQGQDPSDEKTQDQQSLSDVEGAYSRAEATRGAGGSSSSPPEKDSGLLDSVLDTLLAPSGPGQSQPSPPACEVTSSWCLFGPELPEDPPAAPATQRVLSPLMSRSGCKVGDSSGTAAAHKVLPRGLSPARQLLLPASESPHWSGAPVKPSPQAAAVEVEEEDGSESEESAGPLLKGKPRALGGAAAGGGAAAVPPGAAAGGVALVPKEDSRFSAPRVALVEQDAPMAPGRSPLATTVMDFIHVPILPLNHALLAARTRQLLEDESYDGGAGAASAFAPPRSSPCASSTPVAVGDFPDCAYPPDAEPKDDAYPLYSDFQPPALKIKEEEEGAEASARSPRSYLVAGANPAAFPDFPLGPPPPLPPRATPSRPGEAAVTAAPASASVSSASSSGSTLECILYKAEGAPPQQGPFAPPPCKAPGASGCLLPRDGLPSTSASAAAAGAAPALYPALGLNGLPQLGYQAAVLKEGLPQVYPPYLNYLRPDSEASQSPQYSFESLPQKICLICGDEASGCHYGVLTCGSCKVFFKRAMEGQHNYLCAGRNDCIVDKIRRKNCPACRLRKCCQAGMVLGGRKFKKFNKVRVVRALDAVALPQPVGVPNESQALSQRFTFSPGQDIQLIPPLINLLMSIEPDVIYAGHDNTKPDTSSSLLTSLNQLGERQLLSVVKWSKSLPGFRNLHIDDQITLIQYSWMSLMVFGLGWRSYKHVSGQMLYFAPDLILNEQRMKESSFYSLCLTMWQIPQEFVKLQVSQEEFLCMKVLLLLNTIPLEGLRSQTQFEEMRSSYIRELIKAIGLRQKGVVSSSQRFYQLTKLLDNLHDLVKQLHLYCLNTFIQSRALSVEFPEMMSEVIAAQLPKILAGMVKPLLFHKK
# Procedure, shortened: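 Seed PR-UAS-bla HEK 293T cells (2% charcoal-stripped FBS), incubate 6 hr at 37C; add compounds in DMSO, 16 hr at 37C; add LiveBLAzer B/G substrate, 2 hr RT; read fluorescence intensity.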
# [3] = molecular target: Progesterone receptor (Homo sapiens) (UniProt P06401); experiment: qHTS assay to identify small molecule antagonists of the progesterone receptor (PR) signaling pathway (AID 1346795; active means well fitted inhibition curve with a large enough effect in the signal ratio in the repeat runs, not every such curve was filed as active; the % refers to the signal ratio)
# Procedure, shortened: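 Screening used a GripTite HEK293T line with PR-responsive UAS-beta-lactamase. Cells were challenged with compound in the presence of 1 nM R5020 final for 16 hr at 37C; B/G FRET substrate, 2 hr room temperature, fluorescence.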
# [4] = qHTS assay to identify small molecule antagonists of the progesterone receptor (PR) signaling pathway - cell viability counter screen (AID 1346798); further: series mostly up to about 92 µM; nearly all actives have a fitted effect of over 50% in size
# Procedure, shortened: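 Measures cytotoxicity in parallel with the PR antagonist reporter read: HEK293T PR-UAS-bla cells get compound and R5020 for 16 hr, and remaining viable cells are quantified by CellTiter-Glo luminescence.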
# [5] = qHTS assay to identify small molecule agonists of the progesterone receptor (PR) signaling pathway - cell viability counter screen (AID 1346799; calls by dose curve; further: nearly all actives have a fitted effect of over 45% in size)
# Procedure, shortened: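 Using the same plates as the PR reporter screen, HEK293T PR-UAS-bla cells received compounds for 16 hr at 37C and were then lysed with CellTiter-Glo; luminescence was read 30 min later at room temperature.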
# [6] = qHTS assay to identify small molecule antagonists of the TGF-beta/Smad signaling pathway - cell viability counter screen (AID 1346824); further: nearly all actives have a fitted effect of over 50% in size
# Procedure, shortened: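 SBE-bla HEK 293T cells were plated overnight at 37 C, then given compounds in DMSO plus TGF-beta1 (added as 0.25 ng/mL solution) for 5 hr. After the bla read, CellTiter-Glo was added to the same wells and luminescence read after 30 min at room temperature.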
# [7] = qHTS assay to identify small molecule agonists of the TGF-beta/Smad signaling pathway - cell viability counter screen (AID 1346829); further: top concentration of the series differs between compounds; nearly all actives have a fitted effect of over 45% in size
# Procedure, shortened: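 Tox21 qHTS format: SBE-bla HEK 293T cells treated with DMSO-dissolved compounds for 5 hr; CellTiter-Glo luminescence after 30 min at room temperature.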
# [8] = qHTS assay to identify small molecule agonists of the TGF-beta/Smad signaling pathway (AID 1346859; active means well fitted activation curve with a large enough effect in the signal ratio in the repeat runs, not every such curve was filed as active; the % refers to the signal ratio; further: series mostly up to about 77 µM)
# Procedure, shortened: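 Beta-lactamase reporter activity downstream of Smad binding elements was measured in stably transfected HEK 293T cells; compounds were incubated for 5 hr, substrate for 2 hr at room temperature.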
# [9] = Human pregnane X receptor (PXR) small molecule agonists, qHTS cell viability counter screen (AID 1346977); further: nearly all actives have a fitted effect of over 50% in size
# Procedure, shortened: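 After a 5hr pre-incubation, PXR-Luc HepG2 cells received compounds plus positive control in DMSO and were kept 24hr at 37C. Cell viability was quantified by fluorescence from CellTiter-Fluor added for the final hour.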
# [10] = Caspase-3/7 induction in HepG2 cells by small molecules, qHTS assay (AID 1346978); further: nearly all actives have a fitted effect of over 15% in size
# Procedure, shortened: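 Wild-type HepG2 cells (2,000/well) were settled 5 h at 37 C, 5% CO2, then exposed to compounds in DMSO for 17 h. Caspase-3/7 activity was read by luminescence 30 min after adding Caspase-Glo 3/7 reagent at room temperature.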
# [11] = Caspase-3/7 induction in CHO-K1 cells by small molecules, qHTS cell viability counter screen (AID 1346979); further: nearly all actives have a fitted effect of over 35% in size
# Procedure, shortened: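 Multiplexed with Caspase-Glo 3/7 in CHO-K1 cells, this counter screen added CellTiter-Fluor after 16hr of compound exposure and recorded fluorescence 1hr later.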
# [12] = Caspase-3/7 induction in CHO-K1 cells by small molecules, qHTS assay (AID 1346980); further: nearly all actives have a fitted effect of over 15% in size
# Procedure, shortened: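 Wild-type cells were seeded at 1,500 per well and settled 5 hr at 37 C, 5% CO2, then exposed to DMSO-dissolved compounds for 17 hr. Caspase-Glo 3/7 reagent was added, and luminescence was read after 30min at room temperature.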
# [13] = Caspase-3/7 induction in HepG2 cells by small molecules, qHTS cell viability counter screen (AID 1346981); further: series mostly up to about 92 µM; nearly all actives have a fitted effect of over 30% in size
# Procedure, shortened: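 Fluorescence read-out of live-cell protease activity (CellTiter-Fluor) after 1 hr with reagent. This was measured in the same wells as the caspase-3/7 luminescence, on HepG2 cells exposed to DMSO-dissolved compounds for 16 hr at 37 C.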
# [14] = molecular target: Nuclear receptor subfamily 1 group I member 2 (Homo sapiens) (UniProt O75469); experiment: Human pregnane X receptor (PXR) small molecule agonists, qHTS assay (AID 1346982); further: nearly all actives have a fitted effect of over 35% in size; further: potency means the concentration at half of the fitted maximal effect
# Nuclear receptor subfamily 1 group I member 2 (Homo sapiens), sequence (O75469 whole entry, looked up): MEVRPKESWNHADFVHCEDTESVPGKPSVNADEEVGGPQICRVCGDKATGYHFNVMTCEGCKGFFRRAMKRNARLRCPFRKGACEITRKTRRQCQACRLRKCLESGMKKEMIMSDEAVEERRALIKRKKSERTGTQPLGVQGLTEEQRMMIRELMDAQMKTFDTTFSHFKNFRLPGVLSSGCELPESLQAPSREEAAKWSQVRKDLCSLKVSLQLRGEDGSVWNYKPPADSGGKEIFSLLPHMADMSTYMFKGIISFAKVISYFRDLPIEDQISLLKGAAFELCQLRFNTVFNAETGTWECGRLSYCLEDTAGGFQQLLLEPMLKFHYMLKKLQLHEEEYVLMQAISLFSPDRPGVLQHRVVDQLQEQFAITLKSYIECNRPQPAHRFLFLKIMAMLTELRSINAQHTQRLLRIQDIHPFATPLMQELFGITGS
# Procedure, shortened: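 HepG2 PXR-Luc reporter line, 5% charcoal-stripped FBS; 5 hr pre-incubation, compound (DMSO) 24 hr at 37 C/5% CO2; ONE-Glo 30 min RT; luminescence read-out.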
# [15] = molecular target: Thyrotropin-releasing hormone receptor (Homo sapiens) (UniProt P34981); experiment: qHTS assay to identify small molecule antagonists of the thyrotropin-releasing hormone receptor (TRHR) signaling pathway (AID 1346877; active means well fitted inhibition curve with a large enough effect in the repeat runs, not every such curve was filed as active; further: series mostly up to about 51 µM)
# Thyrotropin-releasing hormone receptor (Homo sapiens), sequence (P34981 whole entry, looked up): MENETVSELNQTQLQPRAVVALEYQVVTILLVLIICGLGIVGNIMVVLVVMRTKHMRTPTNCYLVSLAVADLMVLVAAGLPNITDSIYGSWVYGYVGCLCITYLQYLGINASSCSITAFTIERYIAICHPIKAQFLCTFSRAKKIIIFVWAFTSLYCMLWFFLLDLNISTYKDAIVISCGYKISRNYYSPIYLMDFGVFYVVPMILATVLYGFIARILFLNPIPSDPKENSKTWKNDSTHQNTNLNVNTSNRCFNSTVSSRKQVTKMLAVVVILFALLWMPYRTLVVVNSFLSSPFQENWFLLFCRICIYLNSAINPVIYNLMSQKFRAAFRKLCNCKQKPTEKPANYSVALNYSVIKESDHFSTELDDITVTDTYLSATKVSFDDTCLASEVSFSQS
# Procedure, shortened: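 HEK293/TRHR cells, 18 h, 37 °C; Ca2+ dye 2 h; cpd 5 min RT; TRH 1 nM final; fluorescence read 3 min, 1 s intervals; 15 concs, triplicate.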
# [16] = molecular target: Thyrotropin-releasing hormone receptor (Homo sapiens) (UniProt P34981); experiment: qHTS assay to identify small molecule agonists of the thyrotropin-releasing hormone receptor (TRHR) signaling pathway (AID 1346891; calls by dose curve;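 further: HEK293 cells expressing TRHR with calcium dye readout; series mostly up to about 58 µM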)
# Procedure, shortened: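 Overnight-plated (18 h, 37 °C, 5% CO2) TRHR-Hek293 cells; 2 h calcium dye at 37 °C; compound in DMSO; 3-min kinetic fluorescence read.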
# [17] = molecular target: Nuclear receptor subfamily 1 group I member 2 (Rattus norvegicus) (UniProt Q9R1A7); experiment: Rat pregnane X receptor (rPXR) activation by small molecules, qHTS assay (AID 1346983); settings: rPXR luciferase reporter cells, One-Glo luminescence, 24 h; stronger effect = higher value; further: nearly all actives have a fitted effect of over 20% in size
# Nuclear receptor subfamily 1 group I member 2 (Rattus norvegicus), sequence (Q9R1A7 whole entry, looked up): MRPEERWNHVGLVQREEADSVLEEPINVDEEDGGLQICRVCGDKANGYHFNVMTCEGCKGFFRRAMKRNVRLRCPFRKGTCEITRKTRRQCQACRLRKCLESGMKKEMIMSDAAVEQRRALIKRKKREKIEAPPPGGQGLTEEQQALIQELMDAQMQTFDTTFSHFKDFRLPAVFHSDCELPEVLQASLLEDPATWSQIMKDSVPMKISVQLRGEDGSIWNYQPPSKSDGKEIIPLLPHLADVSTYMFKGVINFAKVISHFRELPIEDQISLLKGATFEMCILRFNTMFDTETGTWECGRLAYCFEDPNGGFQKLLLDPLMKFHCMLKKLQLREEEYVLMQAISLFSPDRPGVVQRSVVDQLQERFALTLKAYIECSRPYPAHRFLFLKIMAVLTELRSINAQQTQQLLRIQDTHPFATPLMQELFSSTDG
# Procedure, shortened: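 Cell-based rPXR luciferase reporter assay, 2,000 cells per well, rested 5hr at 37 C before compound addition in DMSO, then 24 hr at 37 C. One-Glo reagent was added and luminescence read after 30 min at room temperature.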
# [18] = molecular target: Nuclear receptor subfamily 1 group I member 2 (Homo sapiens) (UniProt O75469); experiment: CYP3A4 induction through human pregnane X receptor (PXR) by small molecules, qHTS assay (AID 1346984); further: nearly all actives have a fitted effect of over 40% in size
# Procedure, shortened: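 HepG2-derived DPX-2 line carrying PXR plus a CYP3A4-promoter luciferase reporter; cells plated 5 hr, compound-exposed 24 hr at 37C. CYP3A4 activity probed with 3uM (final) Luciferin-IPA for 3hr, then luciferase read after One-Glo.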
smiles,measurement,setting,value
CCOC(=O)C(=O)OCC,Potency,[1],inactive
same,Potency,[2],inactive
same,Potency,[3],inactive
same,Potency,[4],inactive
same,Potency,[5],inactive
same,Potency,[6],inactive
same,outcome,[7],inactive
same,outcome,[8],inactive
same,Potency,[9],inactive
same,Potency,[10],inactive
same,Potency,[11],inactive
same,outcome,[12],inactive
same,Potency,[13],inactive
same,Potency,[14],inactive
Nc1c2c(nc3ccccc13)CCCC2O (stereo not drawn),Potency,[1],inactive
same,Potency,[2],inactive
same,Potency,[3],inactive
same,Potency,[4],inactive
same,Potency,[5],inactive
same,Potency,[6],inactive
same,outcome,[7],inactive
same,outcome,[8],inactive
same,outcome,[15],inactive
same,outcome,[16],inactive
same,Potency,[9],inactive
same,Potency,[10],inactive
same,Potency,[11],inactive
same,outcome,[12],inactive
same,Potency,[13],inactive
same,Potency,[14],inactive
CCO[Si](CCC1CCC2OC2C1)(OCC)OCC (stereo not drawn),Potency,[1],inactive
same,Potency,[2],inactive
same,Potency,[3],inactive
same,Potency,[5],inactive
same,Potency,[6],inactive
same,outcome,[7],inactive
same,outcome,[8],inactive
same,outcome,[16],inactive
same,Potency,[9],inactive
same,Potency,[10],inactive
same,Potency,[11],inactive
same,outcome,[12],inactive
same,Potency,[13],inactive
same,Potency,[14],inactive
O=C[C@H](O)[C@@H](O)[C@H](O)[C@H](O)CO,Potency,[1],inactive
same,Potency,[2],inactive
same,Potency,[3],inactive
same,Potency,[4],inactive
same,Potency,[5],inactive
same,Potency,[6],inactive
same,outcome,[7],inactive
same,outcome,[8],inactive
same,outcome,[16],inactive
same,Potency,[9],inactive
same,Potency,[10],inactive
same,Potency,[11],inactive
same,outcome,[12],inactive
same,Potency,[13],inactive
same,Potency,[14],inactive
O=C(O)CCCc1ccccc1,Potency,[1],inactive
same,Potency,[3],inactive
same,Potency,[5],inactive
same,Potency,[6],inactive
same,outcome,[7],inactive
same,outcome,[8],inactive
same,outcome,[15],inactive
same,outcome,[16],inactive
same,Potency,[9],inactive
same,Potency,[10],inactive
same,Potency,[11],inactive
same,outcome,[12],inactive
same,Potency,[13],inactive
same,Potency,[14],inactive
NCCCNCCSP(=O)(O)O,"activity change, negative = inhibition",[1],-3.62% [at 8.39 µM] (inactive)
same,"activity change, negative = cytotoxicity",[4],1.3% [at 8.39 µM] (inactive)
same,"activity change, negative = cytotoxicity",[5],17.5% [at 8.39 µM] (inactive)
same,"viability change, negative = cytotoxic",[6],10.3% [at 6.97 µM] (inactive)
same,"activity change, negative = cytotoxicity",[7],-10% [at 6.97 µM] (inactive)
same,activation,[8],0.256% [at 6.97 µM] (inactive)
same,activation,[16],-0.402% [at 5.23 µM] (inactive)
same,"activity change, negative = cytotoxicity",[9],7.22% [at 8.39 µM] (inactive)
same,caspase activation,[10],-1.36% [at 8.39 µM] (inactive)
same,"activity change, negative = cytotoxicity",[11],5.53% [at 8.39 µM] (inactive)
same,caspase-3/7 activation,[12],0.0901% [at 8.39 µM] (inactive)
same,"activity change, negative = cytotoxicity",[13],1.15% [at 8.39 µM] (inactive)
same,activation,[14],-4.2% [at 8.39 µM] (inactive)
CCN1CCC[C@H]1CNC(=O)c1c(O)c(Cl)cc(Cl)c1OC,Potency,[1],inactive
same,Potency,[2],inactive
same,Potency,[4],inactive
same,Potency,[5],inactive
same,Potency,[6],inactive
same,outcome,[7],inactive
same,outcome,[8],inactive
same,outcome,[15],inactive
same,outcome,[16],inactive
same,Potency,[9],inactive
same,Potency,[10],inactive
same,Potency,[11],inactive
same,outcome,[12],inactive
same,Potency,[13],inactive
same,max activation,[17],-0.579% (inactive)
same,Potency,[18],inactive
CC(=O)OC/C=C(\C)CC/C=C(\C)CCC=C(C)C,Potency,[1],inactive
same,Potency,[2],inactive
same,Potency,[3],inactive
same,Potency,[4],inactive
same,Potency,[5],inactive
same,Potency,[6],inactive
same,outcome,[7],inactive
same,outcome,[8],inactive
same,outcome,[15],inactive
same,outcome,[16],inactive
same,Potency,[9],inactive
same,Potency,[10],inactive
same,Potency,[11],inactive
same,outcome,[12],inactive
same,Potency,[13],inactive
same,Potency,[14],61.1 µM (active) and inactive
